High-throughput results from PubChem BioAssay.
Hits are enriched below; roughly 7.9% of the tested compounds scored in any of these assays.
Lassa entry inh: Lassa virus entry inhibition; AID 540256; actives 1.2% (n = 300,000); Potency, µM (doses to about 37.9 µM), for the others: top-dose activity change, negative = inhibition, most hits filed as inhibitors; Lassa virus pseudotype entry inhibition, cell reporter; calls by dose curve; tested in HEK293 cells; further: potency means the concentration at half of the fitted maximal effect; nearly all actives have a fitted effect of over 50% in size
MARV entry inh: blocks Marburg virus binding to or entry into cells. Marburg virus pseudotyped entry inhibition, cell reporter. Potency, µM (highest dose often 37.8 µM), for inactives: at the highest dose activity change, negative = inhibition, actives largely listed as inhibitors. actives 1.8% (n = 300,000); calls by dose curve; tested in HEK293 cells; further: potency means the concentration at half of the fitted maximal effect
HCV inh: blocks hepatitis C virus | Huh7.5.1 HCVcc-Cre infection, luciferase reporter, 44 h | Potency, µM (series often up to 41.8 µM), for inactives: at the highest dose activity change, negative = inhibition, usual class: inhibitors | actives 3.4% (n = 340,000) | AID 651820; active means well fitted inhibition curve with a large enough effect; inconclusive means small, poorly fitted or top-dose-only effect, or another doubt; inactive means no such curve, though single readings can be large or run the other way; further: potency means the concentration at half of the fitted maximal effect
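HCVcc-Cre virus at an moi near 0.5 was added right after compound to cells cultured 4 h from seeding (1,000 cells/well). Luciferase activity was determined 44 h later, 15 min after substrate addition at RT.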
FMDV inh: blocks foot and mouth disease virus; Potency, µM (highest dose often 57.9 µM), for the others: at the top dose activity change, negative = inhibition, hits mostly inhibitors; actives 1.2% (n = 410,000); AID 1159524; FMDV antiviral cell-based qHTS; calls by dose curve; tested in HEK293T cells; further: read-out not given here; potency means the concentration at half of the fitted maximal effect; nearly all actives have a fitted effect of over 45% in size
HCMV antiviral: human cytomegalovirus inhibition | HFF cells, HCMV-luciferase reporter, 72 h; stronger effect = lower value | activity change, negative = inhibition, % at 57.5 µM | actives 4.5% (n = 410,000) | AID 1259415; in the data active means activity change below about -60%; inconclusive means no clear call, values can overlap the other calls; inactive means above about -39%
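Two-dose cell screen: HFF monolayers treated with compounds and infected with luciferase-expressing HCMV at 1 PFU/cell, 72 h at 37C, then lysed for luciferase measurement.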
* = called active by the depositor; ? = inconclusive; . = no result given; + = active, no number; [ ] = remark or other dose. On the % scale 0 is the no-effect control and ±100 the full control effect.

SMILES	Lassa entry inh	MARV entry inh	HCV inh	FMDV inh	HCMV antiviral
Cc1cc(C(=O)CSc2nc3ccccc3[nH]2)c(C)n1CC1CCCO1 (configuration not stated)	7.94µM*	?	1.41µM*	11.2µM*	-98.9*
COc1ccc(CNC(=O)C2CCN(C(=O)c3cccc(Cl)c3)CC2)cc1	-22.4%	-1.3%	3.4%	-20.1%	38.6
O=C(CNC(=O)c1ccc(Br)cc1)N/N=C/c1ccc[nH]1	?	?	2.51µM*	-21.2%	7.2
CCn1nc(C)c(NS(=O)(=O)c2ccc(C)cc2)c1C	-33.9%	?	?	-21.7%	-74.5*
C=Cc1ccc(Cn2c(C)c(C(=O)NCc3ccc4c(c3)OCO4)sc2=O)cc1	.	.	.	-24.3%	5.0
CC(C)c1ccccc1-n1c(SCC(=O)N2CCc3ccccc3C2)nc2ccccc2c1=O	?	?	10µM*	?	-95.2*
Cn1c(=O)c2c(nc(Oc3ccc4c(c3)OCO4)n2Cc2ccc(F)cc2)n(C)c1=O	-22.0%	17.7%	13.3%	-3.8%	-21.2
CC1CCCCC1NC(=O)COC(=O)c1ccccc1NC(=O)c1ccco1 (configuration not stated)	-23.8%	14.1%	19.6%	-17.7%	-29.4
CCN1CCC(CNCc2cn(-c3ccc(OC)cc3)nc2-c2ccccc2Cl)C1 (configuration not stated)	?	3.98µM*	11.2µM*	35.4%	-70.8*
Cc1ccc(Cl)cc1N1CCN(C(=O)C2(S(=O)(=O)c3ccc(Cl)cc3)CC2)CC1	1.2%	-19.0%	14.1µM*	?	30.8
O=C(/C=C/c1ccc(Cl)cc1)N1CCN(Cc2ccccc2)CC1	0.1%	?	-15.5%	-1.0%	31.9
COc1cccc(-c2ccc3ncnc(NCCNC(C)=O)c3c2)c1	.	.	.	-13.2%	.
Cn1nc(C(F)(F)F)c(-c2cccc(C(F)(F)F)c2)c1NC(=O)c1ccco1	.	.	-5.9%	-21.7%	-70.8*
c1cncc(CNc2ncncc2-c2ccoc2)c1	.	.	.	-20.2%	.
COc1ccc(Nc2cc3[nH]c(-c4cccc(C(F)(F)F)c4)cc3cn2)cc1OC	.	.	.	.	-20.4
Cc1ccc(OCCNC(=O)c2cccc(S(=O)(=O)NCc3ccccc3)c2)cc1	?	6.31µM*	?	16.9%	-23.9
COc1ccc(C)cc1NC(=O)CN(Cc1nnc(-c2ccc(Cl)cc2)o1)C1CCCC1	-0.9%	?	7.94µM*	-1.9%	-7.7
c1coc(CNc2ncnc3sc4c(c23)CCCCC4)c1	0.3%	-10.5%	?	?	-4.4
Cc1cccc(Cn2c(SCc3ccc(C(=O)N4CCCCCC4)cc3)nc3ccncc32)c1	?	-23.7%[46.1 µM]	.	-24.3%	-90.2*
COc1cccc(NC(=O)CN(C)C(=O)CCN2C(=O)C3CC=CCC3C2=O)c1 (configuration not stated)	8.3%	-17.1%	9.2%	-8.4%	1.6
O=C1Cc2c([nH]c3ccc([N+](=O)[O-])cc23)-c2ccccc2N1	-7.4%[46.1 µM]	-14.8%	?	50.2%	-98.1*
O=C(O)/C=C/c1cccnc1	.	.	0.7%	-14.7%	-1.3
COc1cc(/C=N/Nc2ccc(S(N)(=O)=O)cc2)cc(OC)c1OC	?	?	10µM*	28.2µM*	4.1
COc1ccc(S(=O)(=O)Oc2ccc3c(c2)O/C(=C\c2cccnc2)C3=O)cc1	-28.3%	-24.7%	?	-6.2%	-109.6*
CN(C)CCCN1c2ccccc2Sc2ccccc21	?	18.3µM*	-17.9%[8.37 µM]	?	?
SMILES	Lassa entry inh	MARV entry inh	HCV inh	FMDV inh	HCMV antiviral
O=C(Nc1ccc(-n2cccc2)cc1)C1=COC2=NC(=O)N(Cc3ccccc3)CCN12	.	.	.	.	-87.1*
Cc1cc(Nc2cccc(C(F)(F)F)c2)ncn1	-1.4%[46.1 µM]	22.5%[46.1 µM]	.	-8.7%	-7.1
Cc1nn(-c2ccccc2)c(C)c1/C=N/NC(=O)c1cc(-c2ccc(Cl)s2)[nH]n1	10.3µM*	9.2µM*	?	3.98µM*	-11.2
CCOC(=O)N1CCN(S(=O)(=O)N2CCCC(C(=O)NCc3ccc(OC)cc3)C2)CC1 (configuration not stated)	-0.6%	0.6%[46.1 µM]	-15.4%	-14.0%	+
COc1ccccc1N1CCN(S(=O)(=O)c2ccc(-c3cc(C(F)(F)F)on3)s2)CC1	0.1%[46.1 µM]	.	.	0.891µM*	-38.1
CCC1CN(C(=O)N2CCC(C(=O)NCc3ccccc3OC)CC2)c2cc(C)ccc2O1 (configuration not stated)	.	.	?	-21.0%	-14.5
C/C(=N\NC(=O)c1ccccn1)c1ccc(Cl)cc1	?	?	-10.1%	23.0%	-16.6
COc1ccc(-n2c(-c3ccc(Br)cc3)c[n+]3c2CCc2ccccc2-3)cc1	?	11.6µM*	?	?	-100.5*
CCc1cnc2c(c1SCC(=O)c1ccc(OC)cc1)c(=O)n(C)c(=O)n2C	?	.	.	28.2µM*	-6.3
COc1ccc(C)cc1S(=O)(=O)Nc1ccc(F)cc1	9.7%	?	-15.0%	76.4%	38.2
CCOc1ccc(-c2nc(CSCC(=O)N3CCN(c4cccc(OC)c4)CC3)c(C)o2)cc1	.	1.9%	12.6µM*	20µM*	-77.5*
CCc1noc(C)c1C(=O)Nc1nc(-c2ccc(OC)c(OC)c2)cs1	?	?	?	17.8µM*	-25.5
CC(C)CNc1ncnc2c1ncn2[C@H]1CN(Cc2ccc3c(c2)OCO3)C[C@@H](CO)O1	.	.	.	-23.8%	-66.2*
Cc1nnc(SC(=O)N2c3ccccc3Sc3ccccc32)s1	20.6µM*	?	?	.	?
ON=C1c2ccccc2-c2cc(Br)ccc21	1.1%	15.8%	?	0.0%	-64.2*
CCCn1ncc(CN2CCC(C(=O)Nc3cccc(-c4cccc(F)c4)c3)CC2)c1C	?	2.51µM*	?	-12.3%	-65.3*
CCN(CC)S(=O)(=O)c1ccc(N2C(=O)CC2(/C=C/c2ccccc2)C(=O)NC2CCCC2)cc1 (configuration not stated)	?	?	8.2%	-15.5%	-31.7
CC(C)c1ccccc1-n1c(SCC(=O)c2ccc3c(c2)NC(=O)CO3)nc2ccccc2c1=O	?	?	12.6µM*	?	-30.4
Cc1cc(C)c2nc(NC(=O)c3cc(C)on3)sc2c1	9.3%	-0.1%	-46.2%	1.1%	?
Cc1ccc(-c2nc3c(C)cccn3c2Nc2ccccc2C)s1	20.9%[46.1 µM]	-22.0%[46.1 µM]	.	-13.2%	-65.0*
O=C(CCCN1C(=O)/C(=C/c2cccs2)SC1=S)NNC(=O)c1ccccc1O	?	5.3%	?	-0.7%	?
CCc1cccc(CC)c1NC(=S)NCCc1ccc(O)c(O)c1	.	.	-21.4%	-1.9%	-13.6
CCCC(=O)N1CCC2(CC1)CN(C(=O)Nc1cccc(F)c1)[C@H](CO)c1c2c2ccc(OC)cc2n1C	.	.	.	.	-21.0
NC(=S)NCCC[C@H](N)C(=O)O	-5.9%	-0.5%	.	0.5%[146 µM]	.
Oc1ccc(N=Nc2ccc3c(c2)OCCO3)c2cccnc12	?	?	?	?	-98.4*
